Data reported in PubChem BioAssay AID540259 (Broad Institute, 2011).
Entries with a potency or affinity are not part of this list. The source made the active and inactive calls.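 The calls were made as follows: active = cell killing, meaning signal decrease, with fitted half-maximal dose at or below ten times the top valid tested dose; inconclusive = poor fit, or flat curve with 30 to 70% signal loss; inactive = the rest.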

test: ATP-based viability loss in HeLa cells – cell-based, CellTiter-Glo luminescence, cherry-pick samples, cytotoxicity control for MITF activator project, dose response (AID 540259); conditions: 24 h; series mostly up to 35 µM; activity change, negative = cytotoxicity: at the top concentration;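 also: 0% = DMSO neutral control and -100% = mitoxantrone positive control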

SMILES | activity change, negative = cytotoxicity
Nc1nc(CSc2ccccn2)nc(Nc2ccccc2)n1 | 13.2% (inactive)
FC(F)(F)c1ccnc(Oc2ccc(C3=NCCS3)cc2)c1 | 0.775% (inactive)
c1csc(-c2nc(N3CCCCC3)no2)c1 | -0.703% (inactive)
O=C(c1noc2c1CCCC2)N1CCc2ccccc2C1 | 1.91% (inactive)
ClCCn1cnc2c(SCc3ccccc3)ncnc21 | 20% (inactive)
Clc1ccccc1OCc1nnc(-c2ccccc2Br)o1 | -2% (inactive)
COc1ccc2cc(-c3csc(-c4cccnc4)n3)ccc2c1 | -5.03% (inactive)
CC(C)(C)n1ncc2c(=O)n(CC(=O)c3ccccc3)cnc21 | -10.5% (inactive)
Cc1ccc(CONC(=O)c2ccc(C)cc2)cc1 | 22% (inactive)
COc1ccc(Oc2nnc(C)c3ccccc23)cc1 | 7.22% (inactive)
CCCc1nc2ccc(NC(C)=O)cc2c(=O)n1Cc1ccc(Cl)cc1 | 11% (inactive)
COc1ccc(N=C(C)c2sc3ccccc3c2O)cc1 | 0.743% (inactive)
O=C1c2ccccc2C(=O)N1CCc1c[nH]c2ccccc12 | -2.72% (inactive)
Cc1ccccc1-c1nc(Cc2ccccc2)no1 | 4.82% (inactive)
COc1ccccc1Nc1nc(C)cs1 | 25.3% (inactive)
